# The supplement of paper PMC6555819
# What was measured:
# Assay in all cases: PBM binding z-score (relative to random genomic background probes); higher = stronger binding; sequences stand for … in GC…GCGATTGACAGCGTAGAATGAAGG
# [1] = system: FXR:RXRa (NR concentration 270 nM, RXRa partner concentration 90 nM)
# Outline: (§1)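 Binding z-scores take random background probes as their reference. They come from custom Agilent 4×180K protein-binding microarrays incubated 1 h with ligand-free nuclear receptor dimers, with antibodies against each partner (one per run) detecting binding. Scanned fluorescence was regression-normalized.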
# [2] = system: LXRa:RXRa (NR concentration 270 nM, RXRa partner concentration 90 nM)
# Outline: as §1
# [3] = system: LXRa homodimer (NR concentration 270 nM)
# Outline: as §1
# [4] = system: LXRb:RXRa (NR concentration 270 nM, RXRa partner concentration 90 nM)
# Outline: as §1
# [5] = system: LXRb homodimer (NR concentration 270 nM)
# Outline: as §1
# [6] = system: PPARa:RXRa (NR concentration 270 nM, RXRa partner concentration 90 nM)
# Outline: as §1
# [7] = system: PPARg:RXRa (NR concentration 180 nM, RXRa partner concentration 90 nM)
# Outline: as §1
# [8] = system: PPARg:RXRa 270nM:90nM, anti-RXR (NR concentration 270 nM, RXRa partner concentration 90 nM)
# Outline: as §1
# [9] = system: PPARg:RXRa 30nM:10nM, anti-RXR (NR concentration 30 nM, RXRa partner concentration 10 nM)
# Outline: as §1
# [10] = system: PPARg:RXRa 90nM:30nM, anti-RXR (NR concentration 90 nM, RXRa partner concentration 30 nM)
# Outline: as §1
# [11] = system: PPARg:RXRa DBDmut IVT, anti-RXR (DBD mutation: RXRa K156A/R161A, NR concentration 270 nM, RXRa partner concentration 90 nM)
# Outline: as §1
# [12] = system: PPARg:RXRa IVT, anti-PPARg (NR concentration 270 nM, RXRa partner concentration 90 nM)
# Outline: as §1
# [13] = system: PPARg DBDmut:RXRa IVT, anti-PPARg (DBD mutation: PPARg1 K132A/R137A, NR concentration 270 nM, RXRa partner concentration 90 nM)
# Outline: as §1
# [14] = system: PPARg DBDmut IVT, anti-PPARg (DBD mutation: PPARg1 K132A/R137A, NR concentration 270 nM)
# Outline: as §1
# [15] = system: PPARg homodimer (NR concentration 180 nM)
# Outline: as §1
# [16] = system: PXR:RXRa (NR concentration 270 nM, RXRa partner concentration 90 nM)
# Outline: as §1
# [17] = system: PXR homodimer (NR concentration 270 nM)
# Outline: as §1
# [18] = system: RARa:RXR (NR concentration 270 nM, RXRa partner concentration 90 nM)
# Outline: as §1
# [19] = system: RARa homodimer (NR concentration 270 nM)
# Outline: as §1
Sequence,PBM binding z-score [1],PBM binding z-score [2],PBM binding z-score [3],PBM binding z-score [4],PBM binding z-score [5],PBM binding z-score [6],PBM binding z-score [7],PBM binding z-score [8],PBM binding z-score [9],PBM binding z-score [10],PBM binding z-score [11],PBM binding z-score [12],PBM binding z-score [13],PBM binding z-score [14],PBM binding z-score [15],PBM binding z-score [16],PBM binding z-score [17],PBM binding z-score [18],PBM binding z-score [19]
ATCGGAAGGTCGAGGTGAGTATAGAGAAAGGGAA,2.07,1.65,-0.107,1.23,0.134,2.5,1.23,1.33,0.513,0.876,0.383,1.36,0.811,0.693,1.44,1.1,0.218,1.59,0.522
ATTTGTAGGTTATCGGGTCATTCAGTTTGCGCAT,3.62,4.05,3.03,3.67,2.31,4.47,6.03,5.66,2.93,5.14,6.74,6.84,2.14,2.88,3.32,4.01,6.61,3.9,2.71
CGTCCAAGGTCACAGGAGGTCAGTGAAGACAGAT,7.67,7.39,4.32,5.97,0.764,6,6.76,6.69,3.37,5.61,4.02,5.26,0.184,-0.411,4.98,6.88,3.92,6.48,2.32
CGTCTAAGGTCAAGGTCAGTGAAAGAGACTCGAA,8.18,6.22,1.33,5.02,1.18,6.43,6.86,6.78,3.43,5.94,4.02,4.78,0.613,0.471,4.29,5.41,1.4,5.75,2.57
ACTAGTTGCTCAGCTGAGGTCACACACAATTCGG,2.75,2.94,1.75,3.4,0.214,3.4,1.17,1.69,0.448,1.24,0.944,1.76,0.496,1.18,1.91,4.3,1.44,4.26,0.561
GCTGCTAGGTCAGGTTGGTCGGCTAACGGGTACG,1.01,0.53,-0.245,0.0524,-0.665,1.04,0.113,0.773,-0.581,0.235,2.56,1.97,-0.279,-0.788,0.576,-0.127,-0.593,0.317,-0.865
CGTCAAAGTTCAACTAAGGTAACGTATAGCACGC,7.12,6.07,4.63,4.52,2.2,5.23,5.1,5.56,2.29,4.48,0.646,2.49,2.35,1.51,3.82,5.78,5.22,4.65,2.34
ATCTCTAGGTAAAGTTCAGCGAAAGATCGATAGA,1.69,2.33,1.67,1.65,0.72,2.81,3.77,4.78,2.56,4.27,2.11,2.5,1.45,1.53,1.49,2.29,1.48,2.06,0.708
CGTCAAAGTTCAAGTTAACGTAACAGAAAGCAGC,7.26,6.56,4.75,4.33,2.63,5.3,5.08,5.71,2.68,4.8,0.502,2.16,0.474,0.736,3.88,4.92,4.14,3.96,2.01
CCTGCTAGGTCTATGGTCAGCTAAAGCAGCTCGC,-0.302,-0.394,-0.393,-0.493,-0.41,-0.509,-0.485,0.268,-1.04,-0.432,-0.291,-0.225,-0.749,-1.11,-0.133,-0.569,-0.846,-0.37,-0.766
CCTACTGGGCCAAGGTCATTGCTCAGTCAAAGCA,3.09,3.01,0.828,2.83,-0.46,3.63,3.88,4.33,1.07,3.55,3.53,4.65,0.15,-1.36,1.17,3.36,0.887,3.01,-0.436
ACTAGTTGGTAAGCTGAGGTCACACACAATTCGG,2.58,3.17,2.68,3.35,0.606,3.57,1.54,1.96,0.653,1.13,0.595,1.93,1,0.246,2.25,4.72,1.85,4.42,1.2
CATACCGGGTCAGCTAGGCCAGAGTAGGGACGGC,2.5,1.78,-0.499,1.04,-0.0141,3.1,2.07,1.87,0.181,0.975,1.21,2.82,0.167,0.0787,0.359,1.05,-0.232,1.76,-0.125
CGAACTAAGTCATTGACAGGACAGTGAATAGTAA,-0.324,-0.239,-0.0692,-0.347,-0.466,-0.0981,0.241,0.0844,-0.211,-0.239,0.976,0.473,-0.569,0.367,-0.739,-0.093,-0.313,0.0796,0.472
CGTCAAAGCTCAACTAAGGTAACGTAAAGCACGC,0.16,-0.241,-0.0906,-0.093,-0.32,-0.0617,0.335,-0.241,-0.2,-0.494,0.431,-0.398,-1.05,-0.108,0.191,-0.124,-0.0533,0.83,-0.0738
